Reference: the supplement of paper PMC5919970
Structures can show the parent of a compound that is named as a salt. In all, about 2,000 compounds were measured (“fractional viability relative to vehicle”: median about 0.91, lowest 2% from about 0.045 on). The sample holds the lowest values, similar compounds and a random draw of the others, so the mix is not that of the screen.

Test system: TYKNU
Assay: fractional viability relative to vehicle; TYKNU is a high-grade serous ovarian cancer line; higher = less growth inhibition
Details: 72 h
Method in brief: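 TYKNU control cells or lentiCRISPRv2 knockout derivatives were plated at 500 cells per well in duplicate into drug-stamped 384-well plates holding a ~2100-compound library at 2 or 10 μM. Culture was in RPMI 1640 with 10% FBS at 37 °C in 5% CO2, with 72 h of drug treatment. Viability was measured by Cell Titer Glo luminescence, and the averaged duplicate treatment wells were normalised to duplicate control wells at the same plate position.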

[1] = 2uM, genotype: DNM1L knockout (sgDNM1L #1)
[2] = 2uM, genotype: sgCTRLA1 (non-targeting control)
[3] = 10uM, genotype: DNM1L knockout (sgDNM1L #1)
[4] = 10uM, genotype: sgCTRLA1 (non-targeting control)

SMILES	fractional viability [1]	fractional viability [2]	fractional viability [3]	fractional viability [4]
COc1cccc(-n2c(=O)[nH]c3cc(Cl)n(-c4ccc(-c5cccc(OC)c5O)cc4)c3c2=O)c1	0.844	1.02	0.857	0.918
CN1CCCN(C(=O)c2cccc(-c3ccc(/C=C4/C(=O)Nc5ccc(Cl)cc54)o3)c2)CC1	0.0585	0.0575	0.0139	0.00867
CN1CCN(C(=O)c2cc3cc(Cl)ccc3[nH]2)CC1	1.13	1.23	0.961	1.16
COc1ccc2[nH]cc(/C=C3\C(=O)Nc4ccc(NC(=O)CCN5CCCCC5)cc43)c2c1	0.761	0.929	0.809	0.795
O=C(Nc1nc2cccc(-c3ccc(CN4CCS(=O)(=O)CC4)cc3)n2n1)C1CC1 [Filgotinib (GLPG0634)]	0.73	0.849	0.493	0.573
CC(=O)Oc1ccccc1C(=O)O [Aspirin]	0.863	1.09	1.01	1.05
CC(=O)OCOC(=O)CN(CC(=O)OCOC(C)=O)c1ccccc1OCCOc1ccccc1N(CC(=O)OCOC(C)=O)CC(=O)OCOC(C)=O	0.391	0.569	0.0416	0.0639
O=C(NNc1nc2cc(F)ccc2n2cccc12)c1cnccn1	0.358	0.282	0.269	0.247
Nc1c(CC(=O)O)cccc1C(=O)c1ccc(Br)cc1 [Bromfenac Sodium]	0.888	1.1	0.801	1.05
CCN(CC)CCNC(=O)c1c(C)[nH]c(/C=C2\C(=O)Nc3ccc(F)cc32)c1C [Sunitinib Malate]	0.853	0.819	0.169	0.122
CCN(CC)CCNC(=O)c1ccc(N)cc1 [Procainamide HCl]	0.791	1	0.633	0.929
CCN(CC)CCNC(=O)c1c(C)[nH]c(/C=C2\C(=O)Nc3ccc(F)cc32)c1C [Sunitinib]	0.544	0.67	0.0734	0.0439
Cc1[nH]c(/C=C2\C(=O)Nc3ccccc32)c(C)c1CCC(=O)O [TSU-68 (SU6668, Orantinib)]	0.962	1.11	0.869	1.02
O=C(c1ccc(F)c(F)c1Nc1ccc(I)cc1F)N1CC(O)([C@@H]2CCCCN2)C1 [Cobimetinib (GDC-0973, RG7420)]	0.814	1.03	0.942	0.846
Nc1ccc2ncnc(NCCc3ccc(Oc4ccccc4)cc3)c2c1	0.604	0.444	0.596	0.43
COc1ccc(/C=C\c2cc(OC)c(OC)c(OC)c2)cc1O [Combretastatin A4]	0.11	0.122	0.111	0.073
COc1cc(/C=C/C(=O)N2CCN(CC(=O)N3CCCC3)CC2)cc(OC)c1OC [Cinepazide maleate]	1.08	0.973	1.1	1.02
COc1cc(/C=C/C(=O)N2CCC=CC2=O)cc(OC)c1OC [Piperlongumine]	0.302	0.319	0.0446	0.0292
COc1ccc2cc(OCC3(C(=O)O)CN(C(=O)c4ccc(F)cc4)C3)ccc2c1	0.822	1.12	0.788	1.11
COCCOc1ccc2c(c1)ncn2-c1ccc2cccc(N3CCC(N)CC3)c2n1	0.892	0.893	0.13	0.139
Cc1cc(C)c(CNC(=O)c2cc(-c3ccc(N4CCN(C)CC4)nc3)cc3c2c(C)cn3C(C)C)c(=O)[nH]1	0.782	1.03	0.669	0.609
O=C(NC1CC1)c1cc(-c2cccs2)on1 [Isoxazole 9 (ISX-9)]	0.927	0.844	0.795	0.662
CC(CNC(=O)c1cccnc1)NC(=O)c1cccnc1 (stereo unspecified) [Nicaraven]	0.754	1.07	0.726	0.99
COc1ncc(-c2ccc3nccc(-c4ccnnc4)c3c2)cc1NS(=O)(=O)c1ccc(F)cc1F	0.446	0.184	0.0665	0.0352
CCCS(=O)(=O)Nc1ccc(F)c(C(=O)c2c[nH]c3ncc(-c4ccc(Cl)cc4)cc23)c1F [Vemurafenib (PLX4032, RG7204)]	1.05	1.26	0.823	0.974
COC(=O)N[C@H](C(=O)N1CCC[C@H]1c1ncc(-c2ccc(-c3ccc(-c4cnc([C@@H]5CCCN5C(=O)[C@@H](NC(=O)OC)C(C)C)[nH]4)cc3)cc2)[nH]1)C(C)C	1.04	1	0.511	0.654
C=CC(=O)Nc1ccc2ncnc(Nc3cccc(Br)c3)c2c1	0.927	0.921	0.248	0.317
CS(=O)(=O)CCNCc1ccc(-c2ccc3ncnc(Nc4ccc(OCc5cccc(F)c5)c(Cl)c4)c3c2)o1	1.08	1.02	0.179	0.303
C=CC(=O)Nc1ccc2ncnc(Nc3ccc(OCc4cccc(F)c4)c(Cl)c3)c2c1	0.704	0.853	0.044	0.0416
